Reference: PubChem BioAssay (Tox21)
Records with an inconclusive call do not appear. Unmarked numbers belong to inactive results. Activity calls are given as the source filed them. The call rests on the fitted dose curve; in most records, active means well fitted curve in the direction sought with a large enough effect in the repeat runs; inconclusive means weak or mixed curves; inactive means no such curve, though single readings can be large; an effect the other way counts as inactive or inconclusive.

Test: Caspase-3/7 induction in HepG2 cells by small molecules, qHTS assay (AID 1346978); further: nearly all actives have a fitted effect of over 15% in size
Details: HepG2 caspase-3/7 activation, Caspase-Glo luminescence, 17 h; series mostly up to 92.4 µM; caspase activation: at the top concentration
Summary of the method: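 Wild-type HepG2 cells, 2,000/well, settled 5 hr at 37 C and 5% CO2, then compound-treated for 17 hr; caspase-3/7 activity read by luminescent Caspase-Glo 3/7 after 30 min at room temperature.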
On the % scale 0 is the no-effect control and ±100 the full control effect.

Row | SMILES | caspase activation | Potency
1 | O=C(O)c1ccccc1C(=O)Nc1cccc2ccccc12 | 1.9% | –
2 | CNC(C)Cc1ccccc1OC (stereo not given) | 1.68% [at 42.5 µM] | –
3 | COC(=O)C(C)N(C(=O)Cc1ccccc1)c1c(C)cccc1C (stereo not given) | 3.69% | –
4 | CC(C)=CCOc1c2occc2cc2ccc(=O)oc12 | 1.8% [at 42.5 µM] | –
5 | CCCCNP(N)(N)=S | 0.512% | –
6 | COC(=O)C(Br)CBr (stereo not given) | -0.495% | –
7 | Cc1ccc2ccccc2c1 | -1.18% | –
8 | COC(C)(C)CCC[C@H](C)C/C=C/C(C)=C/C(=O)OC(C)C | 0.334% | –
9 | COC(N)=O | 0.424% | –
10 | CCCC(=O)Cl | -1.04% | –
11 | NC(=O)CI | 0.343% | –
12 | CCBr | 0.397% | –
13 | NNC(=O)c1cccnc1 | -2.31% | –
14 | Cc1cc(=O)[nH]o1 | 0.701% | –
15 | N#CCc1ccccc1 | 0.191% | –
16 | CC(Cl)Cl | 0.484% | –
17 | CCCN(CCCl)c1c([N+](=O)[O-])cc(C(F)(F)F)cc1[N+](=O)[O-] | -1.03% | –
18 | COc1cc(CC(C)N)cc2c1OCO2 (stereo not given) | -0.412% | –

Row | SMILES | caspase activation | Potency
19 | CCOP(=O)(OCC)SCCSCC | – | inactive
20 | CCCCCCC#N | 0.238% | –
21 | CC(C)(C)C(O)C(Oc1ccc(Cl)cc1)n1cncn1 (stereo not given) | -1.7% | –
22 | NC(=O)C(Cl)(Cl)Cl | 0.0778% | –
23 | Brc1ccc(Oc2ccccc2)cc1 | – | inactive
24 | CCOP(O)OCC | 0.639% | –
25 | Cc1ccc(N)cc1C | 0.166% | –
26 | O=C(NC(=O)c1c(F)cccc1F)Nc1cc(Cl)c(Oc2ncc(C(F)(F)F)cc2Cl)c(Cl)c1 | -1.51% | –
27 | CCCN(CC1CC1)c1c([N+](=O)[O-])cc(C(F)(F)F)cc1[N+](=O)[O-] | 1.12% | –
28 | C=CCC1([C@H](C)CCC)C(=O)NC(=O)NC1=O | 4.51% | –
29 | CCCCCCCCCCOC(=O)c1ccccc1C(=O)OCCCCCCCCCC | 0.0007% | –
30 | O=NN1CCCCCC1 | 0.021% | –
31 | C=CCCl | 0.0096% | –
32 | IC(I)=C(I)I | -12.5% | –
33 | CC1(C)[C@H](C=C(Cl)Cl)[C@@H]1C(=O)O[C@@H](C#N)c1cccc(Oc2ccccc2)c1 | -4.64% | –
34 | C=CC(=O)OC(C)(C)C | -0.104% | –
35 | CCOP(=S)(OCC)Oc1nc(Cl)c(Cl)cc1Cl | – | inactive

Test: Caspase-3/7 induction in CHO-K1 cells by small molecules, qHTS cell viability counter screen (AID 1346979); further: nearly all actives have a fitted effect of over 35% in size; further: potency means the concentration at half of the fitted maximal effect
Details: CellTiter-Fluor fluorescence, 17 h; series mostly up to 92.4 µM; activity change, negative = cytotoxicity: at the top concentration
Summary of the method: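 Cells (CHO-K1, wild type) are plated at 1,500 per well and incubated 5hr. Test compounds in DMSO are then pinned in, followed by 16hr at 37C and 5% CO2. Viability is read by CellTiter-Fluor fluorescence after 1hr.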

Row | SMILES | activity change, negative = cytotoxicity | Potency
36 | O=C(O)c1ccccc1C(=O)Nc1cccc2ccccc12 | -0.451% | –
37 | CNC(C)Cc1ccccc1OC (stereo not given) | 9.99% [at 42.5 µM] | –
38 | COC(=O)C(C)N(C(=O)Cc1ccccc1)c1c(C)cccc1C (stereo not given) | -1% | –
39 | CC(C)=CCOc1c2occc2cc2ccc(=O)oc12 | -2.46% [at 42.5 µM] | –
40 | CCCCNP(N)(N)=S | 11.9% | –
41 | COC(=O)C(Br)CBr (stereo not given) | -3.18% | –
42 | Cc1ccc2ccccc2c1 | 0.986% | –
43 | COC(C)(C)CCC[C@H](C)C/C=C/C(C)=C/C(=O)OC(C)C | 6.5% | –
44 | COC(N)=O | 2.72% | –
45 | CCCC(=O)Cl | 3.12% | –
46 | NC(=O)CI | -9.14% | –
47 | CCBr | 5.62% | –
48 | NNC(=O)c1cccnc1 | -3.69% | –
49 | Cc1cc(=O)[nH]o1 | -0.18% | –
50 | N#CCc1ccccc1 | 1.51% | –
51 | CC(Cl)Cl | 0.0573% | –
52 | CCCN(CCCl)c1c([N+](=O)[O-])cc(C(F)(F)F)cc1[N+](=O)[O-] | -1.61% | –
53 | COc1cc(CC(C)N)cc2c1OCO2 (stereo not given) | -0.0342% | –

Row | SMILES | activity change, negative = cytotoxicity | Potency
54 | CCOP(=O)(OCC)SCCSCC | -1.85% | –
55 | CCCCCCC#N | -2.38% | –
56 | CC(C)(C)C(O)C(Oc1ccc(Cl)cc1)n1cncn1 (stereo not given) | 0.671% | –
57 | NC(=O)C(Cl)(Cl)Cl | 3.84% | –
58 | Brc1ccc(Oc2ccccc2)cc1 | – | inactive
59 | CCOP(O)OCC | 0.082% | –
60 | Cc1ccc(N)cc1C | 2.1% | –
61 | O=C(NC(=O)c1c(F)cccc1F)Nc1cc(Cl)c(Oc2ncc(C(F)(F)F)cc2Cl)c(Cl)c1 | – | 52.2 µM (active)
62 | CCCN(CC1CC1)c1c([N+](=O)[O-])cc(C(F)(F)F)cc1[N+](=O)[O-] | 0.484% | –
63 | C=CCC1([C@H](C)CCC)C(=O)NC(=O)NC1=O | -2.62% | –
64 | CCCCCCCCCCOC(=O)c1ccccc1C(=O)OCCCCCCCCCC | 6.22% | –
65 | O=NN1CCCCCC1 | 6.98% | –
66 | C=CCCl | 0.345% | –
67 | IC(I)=C(I)I | – | 4.86 µM (active)
68 | CC1(C)[C@H](C=C(Cl)Cl)[C@@H]1C(=O)O[C@@H](C#N)c1cccc(Oc2ccccc2)c1 | -3.29% | –
69 | C=CC(=O)OC(C)(C)C | 6.7% | –
70 | CCOP(=S)(OCC)Oc1nc(Cl)c(Cl)cc1Cl | -3.78% | –
